Measurements published in PubChem BioAssay (Tox21).
Records with an inconclusive call do not appear. Entries that show only a call come without a potency. Activity calls are given as the source filed them. Calls follow the shape of the dose curve; as a rule, active = well fitted cell-killing curve with a large enough effect in the repeat runs; inconclusive = weak or mixed curves, or effect the other way; inactive = no such curve, though single readings can be large or run the other way.

Assay: qHTS assay to identify aromatase inhibitors - cell viability counter screen (AID 743084);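 also: cells stimulated with testosterone during compound exposure; nearly all actives have a fitted effect of over 55% in size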
Details: MCF-7 aro ERE viability, CellTiter-Fluor, 24 h; series mostly up to 70.3 µM
Potency is read from the fitted curve at half-maximal effect.

SMILES	Potency
CC(CC(c1ccccc1)c1ccccc1)NC(C)(C)C (stereo not given)	inactive
Cc1cc(/C=C/c2ccc3cc(N(C)C)ccc3[n+]2C)c(C)n1-c1ccccc1	8.04 µM (active)
CN1CCN(CCC=C2c3ccccc3Sc3ccc(S(=O)(=O)N(C)C)cc32)CC1	29.8 µM (active)
CCC(=O)OCC(=O)[C@@]1(OC(=O)CC)[C@@H](C)C[C@H]2[C@@H]3CCC4=CC(=O)C=C[C@]4(C)[C@@]3(F)[C@@H](O)C[C@@]21C	inactive
CN1CCC(CN2c3ccccc3Sc3ccccc32)C1 (stereo not given)	inactive
CN1CCN(C2=Nc3ccccc3Cc3ccccc32)CC1	inactive
CC(CN1c2ccccc2Sc2ccc(S(=O)(=O)N(C)C)cc21)N(C)C (stereo not given)	inactive
O=C(O[C@H]1CN2CCC1CC2)N1CCc2ccccc2[C@@H]1c1ccccc1	inactive
C=C[C@]1(C)C[C@@H](OC(=O)CSC(C)(C)CNC(=O)[C@H](N)C(C)C)[C@]2(C)[C@H](C)CC[C@]3(CCC(=O)[C@H]32)[C@@H](C)[C@@H]1O	2.98 µM (active)
CC#CCC(C)[C@H](O)/C=C/[C@@H]1[C@H]2C/C(=C/CCCC(=O)O)C[C@H]2C[C@H]1O (stereo not given in full)	inactive
C/C=C(/CC[C@@H](C)[C@H]1CC[C@H]2C3=CC[C@H]4[C@H](C)[C@@H](O)CC[C@]4(C)[C@H]3CC[C@]12C)C(C)C	inactive
CN1CCCC(CN2c3ccccc3Sc3ccccc32)C1 (stereo not given)	inactive
CCC(=O)OCC(=O)[C@@]1(OC(=O)CC)[C@H](C)C[C@H]2[C@@H]3CCC4=CC(=O)C=C[C@]4(C)[C@@]3(F)[C@@H](O)C[C@@]21C	inactive
O=C(CCCN1CCC(C(=O)c2ccc(F)cc2)CC1)c1ccc(F)cc1	inactive
CNC(C)CCC=C(C)C (stereo not given)	inactive
CCOc1ccc(N=C(C)Nc2ccc(OCC)cc2)cc1	inactive
CCCC(=O)O[C@]1(C(=O)COC(=O)CC)[C@@H](C)C[C@H]2[C@@H]3CCC4=CC(=O)C=C[C@]4(C)[C@@]3(F)[C@@H](O)C[C@@]21C	inactive
CCCCCCCCCCCCCCCC(=O)O[C@@H]1CC(C)=C(/C=C/C(C)=C/C=C/C(C)=C/C=C/C=C(C)/C=C/C=C(C)/C=C/C2=C(C)C[C@@H](OC(=O)CCCCCCCCCCCCCCC)CC2(C)C)C(C)(C)C1	inactive
Cc1ccc(C2(O)CCN(CCCC(=O)c3ccc(F)cc3)CC2)cc1	inactive
O=C(OCCO)c1ccccc1O	inactive
C=C1C(=C/C=C2\CCC[C@]3(C)[C@@H]([C@H](C)CCCC(C)(C)O)CC[C@@H]23)C[C@@H](O)C[C@@H]1O	inactive
CC(=O)[C@@]1(O)CC[C@H]2[C@@H]3C=C(Cl)C4=CC(=O)CC[C@]4(C)[C@H]3CC[C@@]21C	inactive
COc1ccc(CNCC(O)COc2ccc3[nH]c(=O)ccc3c2)cc1OC (stereo not given)	inactive
N#Cc1ccc2c(c1)N(CCCN1CCC(O)CC1)c1ccccc1S2	inactive
O=C(O)c1c(Cl)c(Cl)c(Cl)c(Cl)c1-c1c2cc(I)c(=O)c(I)c-2oc2c(I)c(O)c(I)cc12	23.7 µM (active)
C[C@]12C=CC(=O)N[C@@H]1CC[C@@H]1[C@@H]2CC[C@]2(C)[C@@H](C(=O)Nc3cc(C(F)(F)F)ccc3C(F)(F)F)CC[C@@H]12	inactive
CCCCCCCN(CC)CCCC(O)c1ccc(NS(C)(=O)=O)cc1 (stereo not given)	inactive
CN(C)CCCN1c2ccccc2C(C)(C)c2ccccc21	inactive
c1ccc2c(c1)Sc1ccccc1N2CCN1CCCC1	inactive
O=C(CCCN1CCC(n2c(=S)[nH]c3ccccc32)CC1)c1ccc(F)cc1	inactive
